The list is not random: actives were taken first. Their share in the collection is about 7.4%.
Rab9 promoter act: activators of Rab9 promoter | Huh7 Rab9 promoter-luciferase reporter, luminescence, 24 h | Potency, µM (titrated, usually from 9.22 µM), without a hit: top-dose activation, negative = inhibition, actives largely listed as activators | 320,000 tested, 2.8% active | AID 485297; also: % of control where 0% means no effect; nearly all actives have a fitted effect of over 60% in size
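Luminescence from Amplite-detected luciferase (10 minutes, ambient) reports Rab9 promoter activation. Before that, stable Rab9-luciferase Huh7 cells (1500/well, reduced-serum OP-MEM I plus 10% FBS) were exposed to compound for 24 hours at 37C.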
NPC1 promoter act: activators of NPC1 promoter; Huh7 NPC1 promoter luciferase reporter, 24 h; Potency, µM (titrated, usually from 9.22 µM), for inactives: top-dose activation, usual class: activators; 320,000 tested, 2.4% active; AID 485313; also: % of control where 0% means no effect; nearly all actives have a fitted effect of over 60% in size
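Huh7 cells stably carrying NPC1 promoter–luciferase, plated in Opti-MEM with 10% FBS for 2 h, were exposed to compound in DMSO for 24 h at 37 °C; luciferase reagent was added for 10 min and luminescence read.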
ELG1 genotox: genotoxicity induction in ELG1-luciferase HEK293T cells | AID 504466 | HEK293T ELG1-luciferase reporter, luminescence, 16 h | Potency, µM (titrated, usually from 46 µM), for inactives: at the highest dose activity change, positive = activation, most hits filed as activators | 330,000 tested, 1.3% active; also: % of control where 0% means no effect; nearly all actives have a fitted effect of over 60% in size
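Step 1: seed 2,000 HEK293T ELG1-luciferase cells per well. Step 2: add compound or DMSO, incubate 16 hr at 37 °C. Step 3: ONE-Glo, 30 min at room temperature, read luminescence.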
SMN2 splice enh: SMN2 splice variant enhancement. Potency, µM (titrated, usually from 46.1 µM), without a hit: at the top dose activity change, positive = activation, actives largely listed as activators. HEK293 SMN2-luciferase splicing reporter, luminescence, 30-36 h. 210,000 tested, 2.8% active. AID 1458; also: % of control where 0% means no effect; nearly all actives have a fitted effect of over 55% in size
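HEK293 cells carry an SMN2 minigene-luciferase reporter in which exon 7 inclusion puts luciferase in frame. Cells were seeded at 2000 cells/well, attached for 10-12 hours, then exposed to compounds for 30-36 hours at 37C before ONE-Glo luminescence.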
FLuc counter: inhibits or activates purified firefly luciferase, miR-21 counter-screen. P08659. purified FLuc, Km substrates, luminescence inhibition. Potency, µM (series often up to 57.5 µM), inactives show top-dose activity change, negative = inhibition, usual class: inhibitors. 360,000 tested, 6.9% active. AID 588342;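 also: plate controls were vehicle for no effect and reference inhibitor for full effect; nearly all actives have a fitted effect of over 55% in size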
Target sequence (P08659 whole entry, looked up): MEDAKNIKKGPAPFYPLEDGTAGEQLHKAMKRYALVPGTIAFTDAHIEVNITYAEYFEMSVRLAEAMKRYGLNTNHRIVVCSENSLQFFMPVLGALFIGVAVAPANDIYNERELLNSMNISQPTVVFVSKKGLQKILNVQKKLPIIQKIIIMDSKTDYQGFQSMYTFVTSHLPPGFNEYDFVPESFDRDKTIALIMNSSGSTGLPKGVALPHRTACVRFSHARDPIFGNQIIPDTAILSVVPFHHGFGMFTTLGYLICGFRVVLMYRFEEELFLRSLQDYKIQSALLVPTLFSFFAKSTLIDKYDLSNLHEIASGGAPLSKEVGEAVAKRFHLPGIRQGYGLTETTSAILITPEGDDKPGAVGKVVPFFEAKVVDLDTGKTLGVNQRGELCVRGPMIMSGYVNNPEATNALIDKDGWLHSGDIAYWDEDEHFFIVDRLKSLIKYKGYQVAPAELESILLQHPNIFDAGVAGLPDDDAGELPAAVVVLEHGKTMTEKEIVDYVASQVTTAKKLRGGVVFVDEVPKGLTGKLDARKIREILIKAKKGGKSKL
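Purified P. pyralis luciferase, 10 nM final, with Km-level 10 uM D-luciferin and 10 uM ATP in 50 mM Tris acetate pH 7.5, 10 mM Mg acetate, 0.01% Tween-20, 0.05% BSA; 6-point qHTS titration about 60 µM downward; luminescence read.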
Active calls of the source: *; ? = inconclusive; . = no result shown; [ ] = remark or other dose. Calls follow the shape of the dose curve; as a rule, active = well fitted curve in the direction sought with a large enough effect; inconclusive = small, poorly fitted or top-dose-only effect, or another doubt; inactive = no such curve, though single readings can be large; an effect the other way counts as inactive or inconclusive. Potency is read from the fitted curve at half-maximal effect.

SMILES	Rab9 promoter act	NPC1 promoter act	ELG1 genotox	SMN2 splice enh	FLuc counter
COc1ccc(N/C=C2\CCc3ccccc3C2=O)cc1	0.1µM*	0.25µM*	?	.	0.054µM*
O=C(Nc1ccc(-c2n[nH]c(=S)o2)cc1)c1ccccc1	7%	10%	8%	.	8.5µM*
Cc1ccccc1NC(=O)c1ccccc1NC(=O)c1ccccc1Cl	.	.	.	-12%	?
COc1ccc(NC(=O)c2ccc3c(c2)OCO3)cc1Cl	1.4µM*	0.89µM*	?	14µM*	1.9µM*
O=C(N/N=C/c1cccc(F)c1)c1ccc(Cl)cc1	3.2µM*	4µM*	?	16µM*	2.4µM*
COC(=O)c1ccc([N+](=O)[O-])cc1N1C(=O)C2C3CCC(C3)C2C1=O (centres undefined)	0%	18%	-2%	-8%	1%
O=C(CCN1CCc2ccccc21)c1ccc2c(c1)OCCO2	?	?	14%	-5%	8.5µM*
CNC(=S)N/N=C1\C(=O)c2cccc3cccc1c23	?	22%	?	27%	?
CC(=O)c1c(C)nc(-c2ccc(Cl)cc2)nc1N=CN(C)C	2.8µM*	4µM*	9.2µM*	11µM*	?
CC1=C(C(=O)OC2CCCC(C)C2)C(c2ccccc2)NC(=O)N1 (centres undefined)	1µM*	-12%	-4%	.	1%
O=C(CSc1ccc(F)cc1)Nc1ccc(Br)cc1	2.8µM*	?	?	?	13µM*
Oc1cccc(/C=N/c2c(-c3ccco3)nc3ccccn23)c1	?	?	?	24%	6µM*
Cc1cc2cc3c(cc2nc1SCC(=O)N1CCOCC1)OCO3	3%	-7%	8%	.	7%
CC(C)CC(=O)Nc1ccc(Nc2ccccc2)cc1	12%	2%	-4%	15%	19µM*
C[C@]12C=CC(=O)C=C1CC[C@@H]1C2[C@@H](O)C[C@@]2(C)C1CC[C@]2(O)C(=O)COC(=O)CCC(=O)O (some centres undefined)	-5%	-3%	12%	.	-1%
CCC(/C=C/C(C)C1CCC2C3CC=C4CC(O)CC[C@@]4(C)C3CC[C@@]12C)C(C)C (some centres undefined)	.	.	.	-19%	.
COC(=O)N/N=C/c1cc(C)n(-c2ccc(Br)cc2)c1C	16%	1%	2%	.	?
COC(=O)CSc1nnc(SCc2ccc(OC)cc2)s1	-11%	0%	0%	1%	24µM*
Cc1ccc(C(=O)N/N=C\c2cccc(OC(=O)c3cccc(F)c3)c2)cn1	-1%	4%	18%	.	8.5µM*
CN(C)c1ccc(/C=N/Nc2nc3ccccc3o2)cc1	0.1µM*	?	?	.	0.54µM*
Cc1ccc(C(=O)CN2C(=O)c3ccccc3S2(=O)=O)cc1	-40%	-37%	-6%	.	?
CCCc1ccc2oc(C(=O)NCCc3nc(C(=O)OCC)cs3)c(C)c2c1	2µM*	4µM*	14%	.	13µM*
CCc1ccc(NC(=O)CCS(=O)(=O)c2ccc3c(c2)oc(=O)n3C)cc1	.	.	.	.	-5%
O=S(=O)(Nc1cccc(-c2ccc(N3CCCCC3)nn2)c1)c1ccc(Cl)s1	.	.	.	.	1.2µM*
Fc1ccc(N=c2ssnc2Cl)c(F)c1	4%	-1%	-6%	-7%	19µM*
SMILES	Rab9 promoter act	NPC1 promoter act	ELG1 genotox	SMN2 splice enh	FLuc counter
Cc1cc(Nc2ccccc2)nn1C(=O)c1ccccc1	-11%	8%	-8%	1%	-20%
COc1cc(/C=N/NC(N)=S)ccc1OC(=O)c1ccc(C)cc1	0%	3%	-8%	21%	-11%
CCN(C(=O)c1cc2cc3ccc(C)cc3nc2o1)c1ccc(OC)cc1	-3%	2%	15%	-35%	?
CN(C)S(=O)(=O)c1cccc(-c2cn3cc(Cl)ccc3n2)c1	21%	24%	?	-5%	?
Cc1ccc2[nH]c(C)c(/C=N/Nc3nc4ccccc4s3)c2c1	-3%	15%	0%	7%	?
O=C(O)c1cccc(NC(=O)c2cn(-c3ccccc3)nc2-c2ccc(F)cc2)c1	22%	-4%	9%	.	4.8µM*
CCN(CC)c1ccc(/C=N/NC(=O)OC(C)(C)C)cc1	2.8µM*	?	?	.	11µM*
Cc1ccc(C)c(N2CCN(C(=O)C(C)n3nc(C)c4sc5ccccc5c4c3=O)CC2)c1 (centres undefined)	.	.	.	.	15µM*

Assay outcomes from PubChem.
